# Key:
# [1] = biological target: Protein kinase C gamma type (Homo sapiens) (UniProt P05129); conditions: at 1 µM;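 also: each value is an averaged percent inhibition of the enzyme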
# [2] = biological target: T1, Protein kinase C iota type (Homo sapiens) (UniProt P41743); conditions: at 0.1 µM
# T1 sequence (whole entry): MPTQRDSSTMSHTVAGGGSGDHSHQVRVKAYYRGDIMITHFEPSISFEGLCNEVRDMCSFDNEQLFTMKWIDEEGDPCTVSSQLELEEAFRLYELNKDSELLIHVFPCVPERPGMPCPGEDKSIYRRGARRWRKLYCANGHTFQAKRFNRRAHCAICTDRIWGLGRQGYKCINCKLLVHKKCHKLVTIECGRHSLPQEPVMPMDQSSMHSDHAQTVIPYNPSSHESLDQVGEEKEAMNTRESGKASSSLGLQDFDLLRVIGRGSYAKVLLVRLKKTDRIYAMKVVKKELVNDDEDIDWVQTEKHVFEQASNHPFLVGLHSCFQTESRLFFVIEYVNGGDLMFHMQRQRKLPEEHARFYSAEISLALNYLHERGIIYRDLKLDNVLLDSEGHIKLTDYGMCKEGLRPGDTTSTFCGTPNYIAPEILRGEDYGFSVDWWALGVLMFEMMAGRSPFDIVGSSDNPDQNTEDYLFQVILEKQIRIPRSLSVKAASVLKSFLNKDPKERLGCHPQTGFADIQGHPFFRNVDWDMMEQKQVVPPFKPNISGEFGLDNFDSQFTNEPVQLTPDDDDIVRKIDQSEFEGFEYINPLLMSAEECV
# [3] = biological target: T1, Protein kinase C iota type (Homo sapiens); conditions: at 1 µM
# [4] = biological target: Protein kinase C theta type (Homo sapiens) (UniProt Q04759); conditions: at 0.1 µM
# [5] = biological target: Protein kinase C theta type (Homo sapiens) (UniProt Q04759); conditions: at 1 µM
# [6] = biological target: Protein kinase C beta type (Homo sapiens) (UniProt P05771); conditions: at 0.1 µM
# [7] = biological target: Protein kinase C beta type (Homo sapiens) (UniProt P05771); conditions: at 1 µM
# [8] = biological target: T2, Serine/threonine-protein kinase D1 (Homo sapiens) (UniProt Q15139); conditions: at 0.1 µM
# T2 sequence (whole entry): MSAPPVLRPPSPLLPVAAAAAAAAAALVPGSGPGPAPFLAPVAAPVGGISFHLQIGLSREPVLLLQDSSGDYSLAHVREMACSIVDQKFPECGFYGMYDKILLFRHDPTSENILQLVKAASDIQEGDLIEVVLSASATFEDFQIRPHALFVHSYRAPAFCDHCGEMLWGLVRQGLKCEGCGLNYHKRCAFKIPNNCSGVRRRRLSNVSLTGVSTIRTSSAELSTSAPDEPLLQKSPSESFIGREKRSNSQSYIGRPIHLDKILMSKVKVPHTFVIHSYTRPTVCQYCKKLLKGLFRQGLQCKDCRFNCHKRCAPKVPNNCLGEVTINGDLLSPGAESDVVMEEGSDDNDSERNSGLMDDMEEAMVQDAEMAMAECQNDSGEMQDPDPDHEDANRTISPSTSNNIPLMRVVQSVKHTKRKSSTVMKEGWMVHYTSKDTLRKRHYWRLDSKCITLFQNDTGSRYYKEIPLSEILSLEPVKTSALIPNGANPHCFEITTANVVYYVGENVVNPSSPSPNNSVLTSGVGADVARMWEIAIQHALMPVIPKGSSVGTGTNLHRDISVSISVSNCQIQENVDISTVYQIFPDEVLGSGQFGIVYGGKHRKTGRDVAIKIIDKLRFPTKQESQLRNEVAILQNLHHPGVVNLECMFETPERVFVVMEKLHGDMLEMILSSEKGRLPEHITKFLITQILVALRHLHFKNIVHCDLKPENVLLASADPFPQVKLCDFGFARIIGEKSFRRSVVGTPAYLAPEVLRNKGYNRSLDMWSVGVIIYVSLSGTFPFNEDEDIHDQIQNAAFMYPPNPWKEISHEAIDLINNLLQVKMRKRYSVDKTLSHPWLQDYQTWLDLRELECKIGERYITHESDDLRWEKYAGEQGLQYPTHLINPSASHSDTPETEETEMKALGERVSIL
# [9] = biological target: T2, Serine/threonine-protein kinase D1 (Homo sapiens); conditions: at 1 µM
# [10] = biological target: T3, Serine/threonine-protein kinase D2 (Homo sapiens) (UniProt Q9BZL6); conditions: at 0.1 µM
# T3 sequence (whole entry): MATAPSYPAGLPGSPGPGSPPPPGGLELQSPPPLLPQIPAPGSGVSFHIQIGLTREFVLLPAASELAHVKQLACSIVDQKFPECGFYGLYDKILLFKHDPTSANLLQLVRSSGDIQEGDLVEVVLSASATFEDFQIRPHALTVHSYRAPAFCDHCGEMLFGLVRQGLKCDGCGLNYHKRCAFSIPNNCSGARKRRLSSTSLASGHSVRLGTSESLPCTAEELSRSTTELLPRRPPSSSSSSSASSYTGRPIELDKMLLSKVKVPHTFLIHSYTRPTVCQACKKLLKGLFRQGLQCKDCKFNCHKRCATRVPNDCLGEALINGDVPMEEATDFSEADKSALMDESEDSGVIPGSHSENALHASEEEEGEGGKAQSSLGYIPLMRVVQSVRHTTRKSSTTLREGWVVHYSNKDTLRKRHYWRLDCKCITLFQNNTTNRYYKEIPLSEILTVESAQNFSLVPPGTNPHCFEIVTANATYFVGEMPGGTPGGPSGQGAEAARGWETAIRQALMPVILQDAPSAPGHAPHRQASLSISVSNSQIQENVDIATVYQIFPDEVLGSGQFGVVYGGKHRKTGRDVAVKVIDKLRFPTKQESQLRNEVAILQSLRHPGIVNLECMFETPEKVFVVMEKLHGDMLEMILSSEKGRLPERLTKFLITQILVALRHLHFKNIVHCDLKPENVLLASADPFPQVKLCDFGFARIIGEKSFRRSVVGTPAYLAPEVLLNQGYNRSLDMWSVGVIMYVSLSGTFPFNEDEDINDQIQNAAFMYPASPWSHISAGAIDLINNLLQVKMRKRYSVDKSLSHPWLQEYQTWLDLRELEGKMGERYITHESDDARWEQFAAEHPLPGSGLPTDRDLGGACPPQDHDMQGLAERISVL
# [11] = biological target: T3, Serine/threonine-protein kinase D2 (Homo sapiens); conditions: at 1 µM
# [12] = biological target: T4, Serine/threonine-protein kinase D3 (Homo sapiens) (UniProt O94806); conditions: at 0.1 µM
# T4 sequence (whole entry): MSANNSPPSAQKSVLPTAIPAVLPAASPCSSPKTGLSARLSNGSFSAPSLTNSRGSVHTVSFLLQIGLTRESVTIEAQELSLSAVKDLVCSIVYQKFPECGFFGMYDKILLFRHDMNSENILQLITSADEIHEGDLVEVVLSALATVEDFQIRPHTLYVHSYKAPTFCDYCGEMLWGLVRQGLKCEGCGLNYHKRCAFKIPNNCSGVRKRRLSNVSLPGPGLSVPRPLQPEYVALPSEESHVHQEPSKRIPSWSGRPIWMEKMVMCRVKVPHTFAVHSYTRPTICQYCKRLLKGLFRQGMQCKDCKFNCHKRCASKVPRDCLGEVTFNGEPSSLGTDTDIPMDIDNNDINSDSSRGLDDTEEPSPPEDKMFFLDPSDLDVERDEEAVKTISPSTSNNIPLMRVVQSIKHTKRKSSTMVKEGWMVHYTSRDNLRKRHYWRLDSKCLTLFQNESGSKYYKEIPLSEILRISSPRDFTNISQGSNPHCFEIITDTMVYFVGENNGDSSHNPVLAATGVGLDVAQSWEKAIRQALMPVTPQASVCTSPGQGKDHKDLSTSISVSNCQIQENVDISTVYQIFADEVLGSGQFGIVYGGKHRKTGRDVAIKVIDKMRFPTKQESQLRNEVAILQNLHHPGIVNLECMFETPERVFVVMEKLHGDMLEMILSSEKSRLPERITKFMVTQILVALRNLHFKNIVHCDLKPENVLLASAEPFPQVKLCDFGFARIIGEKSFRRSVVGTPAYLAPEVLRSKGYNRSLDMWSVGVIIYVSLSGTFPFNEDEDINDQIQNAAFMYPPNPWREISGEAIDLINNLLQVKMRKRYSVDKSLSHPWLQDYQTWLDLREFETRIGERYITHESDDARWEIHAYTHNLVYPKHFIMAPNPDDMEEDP
# [13] = biological target: T4, Serine/threonine-protein kinase D3 (Homo sapiens); conditions: at 1 µM
# [14] = biological target: T5, cGMP-dependent protein kinase 1 (Homo sapiens) (UniProt Q13976); conditions: at 0.1 µM
# T5 sequence (whole entry): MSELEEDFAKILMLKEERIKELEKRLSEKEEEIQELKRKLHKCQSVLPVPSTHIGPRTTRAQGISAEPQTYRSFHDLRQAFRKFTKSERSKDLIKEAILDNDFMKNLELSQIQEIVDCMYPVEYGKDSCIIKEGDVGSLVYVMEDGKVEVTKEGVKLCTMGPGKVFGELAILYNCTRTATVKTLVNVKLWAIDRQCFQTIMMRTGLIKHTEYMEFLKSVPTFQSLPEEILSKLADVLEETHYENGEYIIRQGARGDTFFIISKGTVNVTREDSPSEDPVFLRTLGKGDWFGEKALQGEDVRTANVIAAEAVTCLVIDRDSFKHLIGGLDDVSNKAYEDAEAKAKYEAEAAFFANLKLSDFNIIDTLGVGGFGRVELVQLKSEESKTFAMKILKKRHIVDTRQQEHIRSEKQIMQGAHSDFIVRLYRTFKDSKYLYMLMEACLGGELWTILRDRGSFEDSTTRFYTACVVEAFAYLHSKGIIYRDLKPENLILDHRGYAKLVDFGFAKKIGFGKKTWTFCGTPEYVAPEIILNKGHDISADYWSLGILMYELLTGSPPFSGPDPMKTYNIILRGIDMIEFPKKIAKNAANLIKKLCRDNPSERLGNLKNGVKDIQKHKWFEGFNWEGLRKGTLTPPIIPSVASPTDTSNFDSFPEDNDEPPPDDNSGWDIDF
# [15] = biological target: T5, cGMP-dependent protein kinase 1 (Homo sapiens); conditions: at 1 µM
# [16] = biological target: T6, cGMP-dependent protein kinase 2 (Homo sapiens) (UniProt Q13237); conditions: at 0.1 µM
# T6 sequence (whole entry): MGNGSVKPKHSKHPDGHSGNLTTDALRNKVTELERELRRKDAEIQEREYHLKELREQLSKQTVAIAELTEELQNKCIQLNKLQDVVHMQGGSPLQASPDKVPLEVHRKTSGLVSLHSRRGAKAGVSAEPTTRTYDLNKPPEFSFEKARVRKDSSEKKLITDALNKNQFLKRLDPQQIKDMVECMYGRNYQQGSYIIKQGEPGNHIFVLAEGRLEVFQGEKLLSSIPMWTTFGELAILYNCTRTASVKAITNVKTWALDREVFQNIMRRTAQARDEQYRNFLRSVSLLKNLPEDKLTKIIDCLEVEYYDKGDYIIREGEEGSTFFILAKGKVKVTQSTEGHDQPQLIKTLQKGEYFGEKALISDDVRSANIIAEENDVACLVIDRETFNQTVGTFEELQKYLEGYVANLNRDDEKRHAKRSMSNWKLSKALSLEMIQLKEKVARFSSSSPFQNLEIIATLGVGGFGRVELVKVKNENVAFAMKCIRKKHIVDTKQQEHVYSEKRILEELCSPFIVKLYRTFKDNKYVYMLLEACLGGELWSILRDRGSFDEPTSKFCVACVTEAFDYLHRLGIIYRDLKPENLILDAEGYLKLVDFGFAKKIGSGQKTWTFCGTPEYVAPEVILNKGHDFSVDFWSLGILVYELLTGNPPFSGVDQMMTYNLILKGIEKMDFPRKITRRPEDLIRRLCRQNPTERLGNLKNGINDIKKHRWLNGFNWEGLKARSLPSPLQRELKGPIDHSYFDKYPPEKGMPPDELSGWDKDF
# [17] = biological target: T6, cGMP-dependent protein kinase 2 (Homo sapiens); conditions: at 1 µM
# [18] = biological target: T7, cAMP-dependent protein kinase catalytic subunit PRKX (Homo sapiens) (UniProt P51817); conditions: at 0.1 µM
# T7 sequence (whole entry): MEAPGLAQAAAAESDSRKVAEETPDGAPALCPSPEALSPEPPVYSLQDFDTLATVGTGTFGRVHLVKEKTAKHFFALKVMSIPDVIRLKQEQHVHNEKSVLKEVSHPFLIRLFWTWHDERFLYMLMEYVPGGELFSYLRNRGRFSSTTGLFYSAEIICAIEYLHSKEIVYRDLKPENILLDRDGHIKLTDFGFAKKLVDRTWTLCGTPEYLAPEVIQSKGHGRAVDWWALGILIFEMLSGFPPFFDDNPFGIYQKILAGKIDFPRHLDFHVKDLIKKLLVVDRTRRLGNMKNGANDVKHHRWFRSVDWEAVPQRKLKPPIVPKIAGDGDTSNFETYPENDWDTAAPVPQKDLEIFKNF
# [19] = biological target: T7, cAMP-dependent protein kinase catalytic subunit PRKX (Homo sapiens); conditions: at 1 µM
# [20] = biological target: Rho-associated protein kinase 1 (Homo sapiens) (UniProt Q13464); conditions: at 0.1 µM;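 also: values are mean percent inhibition of ROCK1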
# Chain of Rho-associated protein kinase 1 (Homo sapiens) (Q13464 2-1354 limits assumed): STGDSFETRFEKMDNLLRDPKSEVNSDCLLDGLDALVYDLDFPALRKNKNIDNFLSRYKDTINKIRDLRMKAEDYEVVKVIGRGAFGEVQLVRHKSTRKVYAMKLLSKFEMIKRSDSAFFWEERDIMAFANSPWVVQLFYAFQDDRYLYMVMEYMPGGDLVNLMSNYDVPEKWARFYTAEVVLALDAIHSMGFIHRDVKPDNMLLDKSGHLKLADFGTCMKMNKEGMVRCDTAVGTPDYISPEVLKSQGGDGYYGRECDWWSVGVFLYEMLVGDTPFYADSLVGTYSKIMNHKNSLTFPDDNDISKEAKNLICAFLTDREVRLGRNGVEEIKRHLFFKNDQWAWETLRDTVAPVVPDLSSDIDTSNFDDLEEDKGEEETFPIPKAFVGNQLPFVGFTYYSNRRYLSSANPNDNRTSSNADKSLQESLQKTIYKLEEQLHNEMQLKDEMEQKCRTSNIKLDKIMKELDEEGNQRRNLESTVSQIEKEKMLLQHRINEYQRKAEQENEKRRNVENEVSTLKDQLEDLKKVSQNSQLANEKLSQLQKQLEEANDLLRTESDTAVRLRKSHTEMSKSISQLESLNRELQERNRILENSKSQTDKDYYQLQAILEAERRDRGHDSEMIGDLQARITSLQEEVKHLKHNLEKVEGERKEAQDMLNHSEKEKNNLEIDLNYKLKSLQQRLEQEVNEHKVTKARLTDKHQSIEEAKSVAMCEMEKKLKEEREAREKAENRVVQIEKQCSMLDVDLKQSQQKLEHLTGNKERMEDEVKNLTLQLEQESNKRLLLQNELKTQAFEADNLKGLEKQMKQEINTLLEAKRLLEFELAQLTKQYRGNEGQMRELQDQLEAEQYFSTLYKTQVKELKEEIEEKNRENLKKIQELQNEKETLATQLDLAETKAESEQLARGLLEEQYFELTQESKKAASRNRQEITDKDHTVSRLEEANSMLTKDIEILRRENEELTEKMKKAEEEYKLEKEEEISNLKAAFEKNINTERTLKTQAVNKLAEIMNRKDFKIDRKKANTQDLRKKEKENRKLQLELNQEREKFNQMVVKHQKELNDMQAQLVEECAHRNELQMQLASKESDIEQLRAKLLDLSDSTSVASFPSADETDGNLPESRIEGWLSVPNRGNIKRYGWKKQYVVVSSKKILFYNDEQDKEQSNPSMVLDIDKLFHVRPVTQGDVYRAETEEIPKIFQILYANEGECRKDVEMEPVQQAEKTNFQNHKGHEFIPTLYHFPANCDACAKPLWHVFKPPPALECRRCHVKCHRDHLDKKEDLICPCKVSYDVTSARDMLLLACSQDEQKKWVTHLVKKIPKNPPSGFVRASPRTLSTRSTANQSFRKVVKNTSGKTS
# Chain of Protein kinase C beta type (Homo sapiens) (P05771 2-671 limits assumed): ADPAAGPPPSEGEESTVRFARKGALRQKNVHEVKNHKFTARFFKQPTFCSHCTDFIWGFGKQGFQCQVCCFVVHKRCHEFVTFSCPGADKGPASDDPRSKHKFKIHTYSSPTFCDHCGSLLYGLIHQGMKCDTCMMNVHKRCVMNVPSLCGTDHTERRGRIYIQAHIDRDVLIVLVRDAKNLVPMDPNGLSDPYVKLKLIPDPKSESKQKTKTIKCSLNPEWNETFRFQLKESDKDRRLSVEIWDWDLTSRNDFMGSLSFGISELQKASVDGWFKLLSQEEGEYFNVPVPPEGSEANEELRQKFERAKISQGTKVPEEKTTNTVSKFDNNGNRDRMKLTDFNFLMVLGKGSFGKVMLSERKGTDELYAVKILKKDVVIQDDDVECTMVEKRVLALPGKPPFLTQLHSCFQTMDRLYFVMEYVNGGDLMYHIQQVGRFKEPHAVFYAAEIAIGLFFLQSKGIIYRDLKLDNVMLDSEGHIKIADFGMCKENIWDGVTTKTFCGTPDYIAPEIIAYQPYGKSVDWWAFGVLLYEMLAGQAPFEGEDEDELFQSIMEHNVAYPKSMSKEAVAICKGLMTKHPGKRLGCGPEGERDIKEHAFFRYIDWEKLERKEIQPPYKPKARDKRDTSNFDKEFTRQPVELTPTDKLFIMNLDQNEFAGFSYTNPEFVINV
# Chain of Protein kinase C theta type (Homo sapiens) (Q04759 whole entry, looked up): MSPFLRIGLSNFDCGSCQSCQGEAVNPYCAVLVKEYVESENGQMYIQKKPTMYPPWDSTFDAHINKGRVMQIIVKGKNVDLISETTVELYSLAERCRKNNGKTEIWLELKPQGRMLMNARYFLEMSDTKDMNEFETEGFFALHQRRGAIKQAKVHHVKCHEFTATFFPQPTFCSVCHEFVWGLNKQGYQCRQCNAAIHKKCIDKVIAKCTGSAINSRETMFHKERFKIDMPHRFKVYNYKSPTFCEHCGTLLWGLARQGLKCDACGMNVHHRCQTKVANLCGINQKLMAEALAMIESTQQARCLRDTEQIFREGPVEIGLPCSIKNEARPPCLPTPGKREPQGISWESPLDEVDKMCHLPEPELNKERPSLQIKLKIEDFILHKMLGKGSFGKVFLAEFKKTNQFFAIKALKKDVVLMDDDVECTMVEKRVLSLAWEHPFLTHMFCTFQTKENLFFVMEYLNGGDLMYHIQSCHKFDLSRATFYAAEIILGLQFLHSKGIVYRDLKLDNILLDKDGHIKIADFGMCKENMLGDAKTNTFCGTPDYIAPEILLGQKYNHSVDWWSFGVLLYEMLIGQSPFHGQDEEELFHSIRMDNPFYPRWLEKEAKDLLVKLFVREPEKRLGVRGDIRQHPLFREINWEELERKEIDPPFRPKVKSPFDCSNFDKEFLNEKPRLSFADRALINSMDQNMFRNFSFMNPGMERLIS
Structure (SMILES),inhibition [1],inhibition [2],inhibition [3],inhibition [4],inhibition [5],inhibition [6],inhibition [7],inhibition [8],inhibition [9],inhibition [10],inhibition [11],inhibition [12],inhibition [13],inhibition [14],inhibition [15],inhibition [16],inhibition [17],inhibition [18],inhibition [19],inhibition [20]
Cc1cc(Cl)cc2c1NC(=O)C2=NNc1ccc(S(N)(=O)=O)cc1,1.99%,0.57%,0.13%,1.67%,3.19%,0.04%,1.07%,2.49%,2.15%,2.28%,2.34%,2.25%,1.81%,1.17%,3.27%,2.01%,2%,1.43%,3.22%,0.02%
CS(=O)(=O)CCNCc1nc(-c2ccc3ncnc(Nc4ccc(OCc5cccc(C(F)(F)F)c5)cc4)c3c2)cs1,1.21%,-0.91%,-0.71%,0.61%,0.48%,0.86%,1.98%,1.69%,0.7%,1.93%,0.2%,0.92%,2.19%,0.49%,2.23%,0.51%,1.54%,0.7%,-0.71%,-0.53%
FC(F)(F)c1ccc(-c2nn3ncccc3c2-c2ccnc(Nc3ccc4c(c3)OCCO4)n2)cc1,5.47%,6.58%,3.53%,2.52%,5.32%,5.29%,6.33%,2.27%,-1.71%,0.7%,3.07%,-0.32%,-0.07%,3.5%,5.3%,3.41%,4.83%,5.94%,8.53%,1.44%

# Reference: ChEMBL document CHEMBL1961873, “Compounds: GSK PKIS; Assays: Nanosyn kinase panel” (2012)
